Experimental findings from PubChem BioAssay (Tox21) are described below.

The target in assay [1] is Nuclear receptor subfamily 1 group I member 2 (Rattus norvegicus) (UniProt Q9R1A7). As to the kind of experiment: Rat pregnane X receptor (rPXR) activation by small molecules, qHTS assay (AID 1346983). Note: nearly all actives have a fitted effect of over 20% in size. The conditions noted are these: rPXR luciferase reporter cells, One-Glo luminescence, 24 h; max activation: stronger effect = higher value. The procedure, abridged:
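Luminescent readout (One-Glo luciferase, 30 min room temperature) followed 24 hr compound treatment at 37 C of rPXR cells plated 2,000 per well and preincubated 5hr; qHTS format with compounds delivered in DMSO.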
(qHTS replaces the single test concentration by a dilution series.)

The target of assay [2] is Nuclear receptor subfamily 1 group I member 2 (Homo sapiens) (UniProt O75469). As to the kind of experiment: CYP3A4 induction through human pregnane X receptor (PXR) by small molecules, qHTS assay (AID 1346984). Note: nearly all actives have a fitted effect of over 40% in size. Put shortly: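 Read-out is luminescence after One-Glo addition, following a 3 hr, 37C incubation with Luciferin-IPA CYP3A4 substrate (3uM final). Before that, compounds were on DPX-2 cells (HepG2 co-transfected with PXR element plus CYP3A4-promoter luciferase) for 24 hr at 37C.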

Assay [3] has the same target. As to the kind of experiment: Human pregnane X receptor (PXR) activation by small molecules, qHTS assay (AID 1346985). Note: nearly all actives have a fitted effect of over 40% in size. Put shortly: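 DPX-2 cells (HepG2 co-transfected with a PXR response element and a CYP3A4-promoter luciferase construct) were seeded at 2,000 per well, rested 5 hr at 37C, then exposed to DMSO-dissolved compounds for 24 hr. Activation was read as luciferase luminescence.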

Molecules are shown by their SMILES. Several values for one entry are separate records, joined by “and”; a condition that tells them apart may be missing. Equal entries are not always repeated. Inconclusive results are not listed. The source holds several records for some structures; these can differ, active in one and inactive in another. Activity calls are given as the source filed them. Calls come from the whole dose curve; as a rule, active = well fitted curve in the direction sought with a large enough effect in the repeat runs; inconclusive = weak or mixed curves; inactive = no such curve, though single readings can be large; an effect the other way counts as inactive or inconclusive.
% is set by controls: 0 for no effect and ±100 for the full control effect; potency is the fitted concentration of half-maximal effect.

Sequence of Nuclear receptor subfamily 1 group I member 2 (Rattus norvegicus) (Q9R1A7 whole entry, looked up): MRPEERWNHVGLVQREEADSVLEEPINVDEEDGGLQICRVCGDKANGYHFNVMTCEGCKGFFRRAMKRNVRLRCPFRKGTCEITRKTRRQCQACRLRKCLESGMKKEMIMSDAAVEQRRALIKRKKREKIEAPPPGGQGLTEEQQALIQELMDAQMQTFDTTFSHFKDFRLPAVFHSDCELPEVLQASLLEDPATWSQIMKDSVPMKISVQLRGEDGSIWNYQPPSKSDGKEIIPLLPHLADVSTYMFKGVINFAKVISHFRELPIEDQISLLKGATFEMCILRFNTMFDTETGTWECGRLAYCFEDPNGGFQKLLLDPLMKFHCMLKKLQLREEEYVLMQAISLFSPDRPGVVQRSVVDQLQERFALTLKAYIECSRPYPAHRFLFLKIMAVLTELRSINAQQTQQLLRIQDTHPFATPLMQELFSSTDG

For the compound `O=P(O)(O)CP(=O)(O)O`, the max activation in assay [1] was -0.378% (inactive). The Potency entry in assay [2] and in assay [3] was “inactive” in each case.
For `CC(CNC(=O)c1cccnc1)NC(=O)c1cccnc1` (stereo unspecified), the max activation in assay [1] is -2.47% (inactive). Moreover, the Potency entry in assay [2] and in assay [3] was “inactive” in each case.
Take `CC1CCCC(C)N1NC(=O)c1ccc(Cl)c(S(N)(=O)=O)c1` (stereo unspecified): the max activation in assay [1] is -4.09% (inactive). Moreover, the Potency entry in assay [2] and in assay [3] was “inactive” in each case.
As to `O=C1c2ccccc2CN2C(=O)c3ccccc3CN12`, the max activation in assay [1] is -1.83% (inactive). Besides, the Potency entry in assay [2] and in assay [3] was “inactive” throughout.
For the compound `CC[C@H]1OC(=O)[C@H](C)C(=O)[C@H](C)[C@@H](O[C@@H]2O[C@H](C)C[C@H](N(C)C)[C@H]2O)[C@](C)(OC)C[C@@H](C)C(=O)[C@H](C)[C@H]2N(CCCCn3cnc(-c4cccnc4)c3)C(=O)O[C@]12C`, the max activation in assay [1] is 2.76% (inactive). In addition, the Potency entry was “inactive and 501 nM (active)” in assay [2]; “inactive and 794 nM (active)” in assay [3].
For `C[C@@H]1O[C@@H]1P(=O)(O)O`, the max activation in assay [1] was -1.9% (inactive). Further, the Potency entry in assay [2] and in assay [3] was “inactive” throughout.
As to `CO[C@H]1C[C@H](O[C@H]2[C@H](C)[C@@H](O[C@@H]3O[C@H](C)C[C@H](N(C)C)[C@H]3O)[C@@H](C)C[C@]3(CO3)C(=O)[C@H](C)[C@@H](O)[C@@H](C)[C@@H](C)OC(=O)[C@@H]2C)O[C@@H](C)[C@@H]1O`, in assay [1], the max activation is 3.2% (inactive). The Potency entry in assay [2] and in assay [3] was “inactive” throughout.
For the compound `O=C(O)CCCC/C=C(\c1ccccc1)c1cccnc1`, in assay [1], the max activation was -2.2% (inactive). The Potency entry in assay [2] and in assay [3] was “inactive” each time.
In the case of `Nc1nc(NC2CC2)c2ncn([C@@H]3C=C[C@@H](CO)C3)c2n1`, the values for the Potency in assay [1] and in assay [3] were 5.01 µM (active) and 7.08 µM (active), respectively. For the same compound, the Potency entry in assay [2] was “inactive”.
`NCC[C@H](O)C(=O)N[C@@H]1C[C@H](N)[C@@H](O[C@H]2O[C@H](CN)CC[C@H]2N)[C@H](O)[C@H]1O[C@H]1O[C@H](CO)[C@@H](O)[C@H](N)[C@H]1O`: the max activation in assay [1] was -1.85% (inactive). Also, the Potency result in assay [2] and in assay [3] was “inactive” in each case.
With `CC/C=C\C/C=C\C/C=C\C/C=C\C/C=C\C/C=C\CCC(=O)O`, the max activation in assay [1] was -7.03% (inactive). Moreover, the Potency result in assay [2] and in assay [3] was “inactive” throughout.
`C=C1[C@H](CO)[C@@H](O)C[C@@H]1n1cnc2c(=O)[nH]c(N)nc21`: the max activation in assay [1] was -2.99% (inactive). Moreover, the Potency entry in assay [2] and in assay [3] was “inactive” in each case.
For the compound `N[C@H](CO)C(=O)O`, in assay [1], the max activation was -0.898% (inactive). For the same compound, the Potency result in assay [2] and in assay [3] was “inactive” throughout.
On to `Cc1cc(N)c2ccccc2[n+]1CCCCCCCCCC[n+]1c(C)cc(N)c2ccccc21`, for which the max activation in assay [1] was -11.7% (inactive). Also, the Potency result in assay [2] and in assay [3] was “inactive” each time.
As to `Cc1cc(CC(C)CC(C)(C)C)n(O)c(=O)c1` (stereo unspecified) (tested in a mixture with another compound), in assay [1], the max activation is -3.3% (inactive). Further, in assay [2], the Potency entry is “inactive”. In assay [3], the Potency is 25.1 µM (active).
The like results for `Cc1cc(-c2ccc(N=Nc3ccc4c(S(=O)(=O)O)cc(S(=O)(=O)O)c(N)c4c3O)c(C)c2)ccc1N=Nc1ccc2c(S(=O)(=O)O)cc(S(=O)(=O)O)c(N)c2c1O` were, in that order, -5.28% (inactive), “inactive” and “inactive”.
Turning to `NC[C@H]1O[C@H](O[C@H]2[C@H](O)[C@@H](O[C@H]3O[C@H](CO)[C@@H](O)[C@H](N)[C@H]3O)[C@H](N)C[C@@H]2N)[C@H](N)C[C@@H]1O`, the max activation in assay [1] is 7.07% (inactive). For the same compound, the Potency result in assay [2] and in assay [3] was “inactive” each time.
As to `O=C[C@H](O)[C@@H](O)[C@@H](O)[C@H](O)CO`, the max activation in assay [1] was -2.08% (inactive). Also, the Potency result in assay [2] and in assay [3] was “inactive” in each case.
As to `CC(C)(C)C(=O)OCC(=O)[C@H]1CC[C@H]2[C@@H]3CCC4=CC(=O)CC[C@]4(C)[C@H]3CC[C@]12C`, the max activation in assay [1] is -6.33% (inactive). The Potency result in assay [2] and in assay [3] was “inactive” each time.
Turning to `CO/N=C(\C(=O)N[C@@H]1C(=O)N2C(C(=O)[O-])=C(C[n+]3cccc4c3CCC4)CS[C@H]12)c1csc(N)n1`, in assay [1], the max activation was -2.77% (inactive). The Potency result in assay [2] and in assay [3] was “inactive” each time.
In the case of `CC(=O)OCC(=O)[C@@]1(O)CC[C@H]2[C@@H]3CCC4=CC(=O)CC[C@]4(C)C3=CC[C@@]21C`, the max activation in assay [1] was -1.67% (inactive). The Potency entry in assay [2] and in assay [3] was “inactive” in each case.
As for `CN[C@@H]1[C@@H](O[C@H]2O[C@H](CO)[C@@H](N)[C@H](O)[C@H]2O)O[C@H]2C[C@@H](N)[C@@H](O[C@H]3[C@H](O)[C@@H](O)[C@H](N)C[C@@H]3N)O[C@@H]2[C@@H]1O`, the max activation in assay [1] was -0.875% (inactive). Besides, the Potency entry in assay [2] and in assay [3] was “inactive” in each case.
As for `CC/C(=C(/CC)c1ccc(OP(=O)(O)O)cc1)c1ccc(OP(=O)(O)O)cc1`, the max activation in assay [1] was -1.74% (inactive). Further, the Potency entry in assay [2] and in assay [3] was “inactive” each time.
Regarding `NC(=O)CC[C@@H]1NC(=O)[C@H](Cc2ccccc2)NC(=O)[C@H](Cc2ccc(O)cc2)NC(=O)[C@@H](N)CSSC[C@@H](C(=O)N2CCC[C@H]2C(=O)N[C@@H](CCCN=C(N)N)C(=O)NCC(N)=O)NC(=O)[C@H](CC(N)=O)NC1=O`, in assay [1], the max activation was -0.0397% (inactive). The Potency result in assay [2] and in assay [3] was “inactive” throughout.
As to `O=C1CC[C@@H](C(=O)N[C@H]2C[C@@H]2c2ccccc2)N1`, the max activation in assay [1] is -3.97% (inactive). Moreover, the Potency entry in assay [2] and in assay [3] was “inactive” each time.
In the case of `OCCCNc1ccccc1`, the max activation in assay [1] is -0.22% (inactive). For the same compound, the Potency result in assay [2] and in assay [3] was “inactive” throughout.
Consider `C=CC[N+]1([C@H]2C[C@H]3[C@@H]4CC[C@H]5C[C@H](O)[C@@H](N6CCOCC6)C[C@]5(C)[C@H]4CC[C@]3(C)[C@H]2OC(C)=O)CCCC1`, for which the max activation in assay [1] was -2.81% (inactive). Also, the Potency result in assay [2] and in assay [3] was “inactive” throughout.
